Reference: PMC5540273 (PLoS ONE, 2017)

test system: ERBB4; conditions: concentration: 1 μM,replicates: in singlicate; n = 1
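Note: KINOMEscan kinase panel screen.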

| Compound | %Inh [%] |
| --- | --- |
| CNC(=O)c1ccccc1Nc1nc(Nc2cccc(CS(C)(=O)=O)c2)ncc1C.O=CO [GSK1520489] | 98.2 |
| O=C(Nc1n[nH]c2cc(-c3ccco3)ccc12)C1CC1 [SB-737447] | 0 |
| CSc1nccc(-c2c(-c3ccc(F)cc3)ncn2CCCN2CCOCC2)n1.Cl [SB-217146] | 0 |
| COc1cccc(CNC(=O)NC2CCN(c3ccnc(Nc4cc(OC)c(OC)c(OC)c4)n3)C2)c1 (stereo not shown) [GSK1379765] | 38 |
| Cn1cc(-c2cccc3c(N)c(C(N)=O)nnc23)cn1 | 0 |
| Cc1ccc(Nc2ccnc(Nc3ccc4c(c3)CS(=O)(=O)C4)n2)cc1O.Cl [GW579362] | 69 |
| CC(C(=O)NC1CCN(c2ccnc(Nc3ccc(F)cc3)n2)C1)c1ccc(Cl)cc1 (stereo not shown) [GSK1379713] | 0 |
| COc1cc2c(Nc3ccc(NC(=O)c4ccccc4)cc3)ncnc2cc1OCCCN1CCOCC1 [GSK301329] | 85 |
| N#Cc1cccc(C(=O)NC2CCN(c3ccnc(Nc4ccc(F)cc4)n3)C2)c1 (stereo not shown) [GSK1379708] | 10 |
| CN1CCN(CCCNc2nccc(-c3c(-c4ccc(F)cc4)nn4cc(C(N)=O)ccc34)n2)CC1 [GW622475] | 63 |
| O=C(Nc1cccc(C(F)(F)F)c1)c1cccc(Oc2ccc3nccn3n2)c1 | 0 |
| COC(=O)Nc1nc2cc(Oc3ccc(NC(=O)Nc4cc(C(F)(F)F)ccc4Cl)cc3)ccc2[nH]1.Cl [GW697465] | 37 |
| Cn1ccc2ncnc(Oc3ccc(NC(=O)Nc4ccnc(C(F)(F)F)c4)c(Cl)c3)c21 | 0 |
| Cc1cccc2c(-c3ccncc3)c(-c3ccc(F)cc3)nn12.Cl [GW461487] | 16 |
| COc1cccc(C2=C(Nc3cccc(Cl)c3)C(=O)NC2=O)c1 [SB-341556] | 0 |
| OCCn1cc(-c2cnc3nnn(Cc4ccc5ncccc5c4)c3n2)cn1 | 0 |
| CC(=O)c1c(-c2ccncc2)[nH]c(-c2ccncc2)c1C [GW493036] | 34 |
| Cn1ccc2ncnc(Oc3ccc(NC(=O)Nc4cncc(C(F)(F)F)c4)c(Cl)c3)c21 | 2 |
| O=c1[nH]cc(-c2ccc(O)cc2)c2sc(-c3ccncc3)cc12 [GSK1033723] | 2 |

| Compound | %Inh [%] |
| --- | --- |
| COC(=O)c1cccc(NC(=O)NC2CCN(c3ccnc(NCc4ccc(F)cc4)n3)CC2)c1 [GSK1379860] | 6 |
| Cn1ccc2ncnc(Oc3ccc(NC(=O)Nc4cccc(C(F)(F)F)c4)c(F)c3)c21 | 2 |
| Cl.c1ccc(Oc2ccc(Nc3ccnc4cc(-c5ccc(CN6CCNCC6)o5)ccc34)cc2)nc1 [GW567142] | 42 |
| CS(=O)(=O)c1cccc(CNc2nc(Nc3ccc4c(c3)[C@@H]3C[C@@H]4CNC3=O)ncc2C(F)(F)F)c1 | 20 |
| C[C@@H](Oc1cc(-n2cnc3ccc(-c4ccncc4)cc32)sc1C(N)=O)c1ccccc1Cl [GSK483724] | 41 |
| CCOC(=O)N1CCC(n2cnc(-c3ccc(F)cc3)c2-c2ccnc(N)n2)CC1 [SB-219952] | 21 |
| Cn1ccc2ncnc(Oc3ccc(NC(=O)Nc4cc(C(C)(C)C)on4)c(Cl)c3)c21 | 0 |
| Cc1n[nH]c2cc(Nc3ccnc(Nc4cccc(CN5CCOCC5)c4)n3)ccc12 [GW682569] | 43 |
| NC(=O)c1ccc(-c2cc3ncnc(SCC(=O)O)c3s2)cc1 | 10 |
| Cc1ccc(CC(=O)N2CCc3cc(-c4cn(C)c5ncnc(N)c45)ccc32)cc1 [GSK2634758] | 18 |
| COc1ccc(Nc2nccc(N3CCC(NC(=O)c4cccc(C#N)c4)C3)n2)cc1 (stereo not shown) [GSK1379730] | 0 |
| Cn1ccc2ncnc(Oc3ccc(NC(=O)Nc4cccc(C(F)(F)F)c4)c(Cl)c3)c21 | 12 |
| O=C(Nc1ccccc1)c1cccc(Oc2ccc3nccn3n2)c1 | 0 |
| Cn1ccc2ncnc(Oc3ccc(NC(=O)Nc4cnn(C(C)(C)C)c4)c(Cl)c3)c21 | 12 |
| CCn1c(-c2nonc2N)nc2cncc(CNC3CCNCC3)c21.Cl [SB-747651] | 0 |
| COc1cc2nccc(Nc3ccc(Oc4ccccc4)cc3)c2cc1OC.Cl [GI261656] | 85 |
| Cl.Cl.NC[C@H](CC1CCCCC1)NC(=O)c1ccc(-c2ccnc3[nH]ccc23)s1 [GSK1581428] | 0 |
| Cc1cccc(-c2nc(Nc3ccncc3)c3sccc3n2)n1 [GW869641] | 13 |
